Assay outcomes: PubChem BioAssay, University of Kansas High Throughput Screening Laboratory
Pf apPOL inh: Pf-apPOL DNA polymerase inhibition | inhibition, % at 10 µM | Recombinant Pf-apPOL, molecular beacon fluorescence, 1.5 h | actives 0.25% (n = 210,000)
mHTT-CaM PPI inh: mHTT-calmodulin interaction abrogation; P42858; AlphaScreen His-mHTT/GST-CaM binding, luminescence; inhibition, % at 15 µM; actives 3.6% (n = 190,000); AID 1671202;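 note: 0% = both proteins with DMSO and 100% = one protein alone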
* = called active by the depositor; nt = not tested or not shown. Only a selection was taken, and hits are over-represented in it overall. Cut-off read from the data, not from the text of the source: active = inhibition above about 50%; inactive = the rest.

SMILES	Pf apPOL inh	mHTT-CaM PPI inh
O=C(O)C1C2C=CC(C2)C1C(=O)Nc1ncccc1O (stereo not drawn)	80*	4
Cc1ccccc1CC(=O)Nc1nnc(C2CC(=O)N(c3ccccc3)C2)o1 (stereo not drawn)	-3	50*
COc1ccc(NC(=O)c2cccnc2Cl)cc1	0	-4
CN(Cc1ccccc1)S(=O)(=O)c1cc(C(=O)Nc2cccc(Cl)c2)ccc1F	1	-11
Cc1c(C(=O)Nc2c3c(nn2C(C)(C)C)CS(=O)(=O)C3)cccc1[N+](=O)[O-]	-9	-1
COc1ccccc1C1N(c2ccc(Cl)cc2)C(=O)C2CCCN21 (stereo not drawn)	-2	50*
COc1ccccc1NC(=O)C1CCCN(c2cnn(C)c(=O)c2)C1 (stereo not drawn)	0	2
O=C(N1CCN(CC(O)c2cccs2)CC1)C1(c2ccccc2)CCOCC1 (stereo not drawn)	-3	-10
COc1cc2c3c(c1OC)C1(C=CC(=O)C=C1)CC3NCC2 (stereo not drawn)	-8	nt
COc1ccc(C=Nc2ccc(C)c(C)c2)cc1O	-8	17
O=C(c1ccccc1Br)N1CCC(c2nnc(-c3ccc(F)cc3)o2)CC1	-3	-8
O=C(c1ccccc1Cl)N1CCCN(C2CCN(Cc3ccc(F)cc3)C2=O)CC1 (stereo not drawn)	-4	57*
CCOc1ccc(C2C(=O)c3ccccc3C2=O)cc1	-1	-4
N#CC1=C(N)Oc2n[nH]c(-c3ccccn3)c2C1c1ccco1 (stereo not drawn)	0	91*
COc1cc(OC)c(NC(=O)COc2ccc(C)cc2Br)cc1Cl	0	-3
COCCCNC(=O)c1ccc2c(c1)ncn2-c1ccc(C)c(Cl)c1	25	-1
O=C(C[n+]1ccc2ccccc2c1)c1cc2ccccc2oc1=O	1	85*
CC(C)OC(=O)C1C2C=CC3(CN(c4cccc(Cl)c4)C(=O)C13)O2 (stereo not drawn)	5	0
Nc1nc2ccccc2n1CCOc1ccc(Cl)cc1	-2	43
O=C(Cn1nc(-c2ccc(Cl)cc2)c2ccccc2c1=O)Nc1ccc(Cl)cc1	12	9
COc1ccc(NC(=O)c2c(-c3c(F)cccc3Cl)noc2C)c([N+](=O)[O-])c1	3	50
O=C(NC1CC1)c1ccc(OCC2CCCN2C(=O)Cc2ccccc2F)cc1 (stereo not drawn)	3	-4
NNc1ncnc2ccccc12	nt	100*
COCCNC(=O)NCCC1CCN(S(=O)(=O)c2ccc(C)cc2)CC1	3	55*
Cc1ccc(C2=NC(=O)/C(=C/c3sccc3C)S2)cc1	4	53*
SMILES	Pf apPOL inh	mHTT-CaM PPI inh
CC1(C)CC(=O)c2c(-c3cccc([N+](=O)[O-])c3)coc2C1	0	5
Cc1ccc(C)c(N2CCN(C(=O)c3ccc4c(c3)N(C)C(=O)C3CCCCN43)CC2)c1 (stereo not drawn)	-1	94*
COc1cc2c(cc1[N+](=O)[O-])OCO2	nt	-5
Cc1nn(CCCC(=O)Nc2cc(Oc3ccc(F)cc3F)cc([N+](=O)[O-])c2)c(C)c1[N+](=O)[O-]	-5	80*
COc1ccc(Cl)cc1S(=O)(=O)n1nnc2ccccc21	-1	18
Cc1ccc(C2=N/C(=C\c3ccccc3C(F)(F)F)C(=O)O2)cc1[N+](=O)[O-]	2	3
Oc1cccc2ccc(Oc3cccc4cccnc34)nc12	-3	2
Cc1ccc(-c2nc3n(n2)C(=O)CC(c2ccco2)S3)cc1 (stereo not drawn)	-2	5
COc1ccccc1C=C1Oc2c(ccc3c2CN(Cc2ccccn2)CO3)C1=O	-35	-2
O=C1NC(=O)/C(=C/c2ccc(Cl)c([N+](=O)[O-])c2)S1	0	4
Cc1ccnc(SCc2cc(=O)c(OC(=O)C(C)(C)Oc3ccc(Cl)cc3)co2)n1	2	99*
COc1cc(OC)c(C=Nc2ccccc2)cc1Br	-2	4
Cc1oc(C2CCN(C(=O)c3cc4ccccc4[nH]3)CC2)nc1C(=O)N1CCCC1	1	83*
COc1ccc(-n2nc3c(c2NC(=O)C2CCCC2)CS(=O)(=O)C3)cc1	4	4
CC(C)CC(=O)Nc1nnc2ccccn12	-6	10
CC1(C)Cc2nc3sc(C(=O)O)c(N)c3cc2CS1	0	51*
Cc1cc(N2Cc3ccccc3C2)ccc1C=O	3	82*
CC(C)C(C(=O)O)N1C(=O)C(=Cc2ccccc2)SC1=S (stereo not drawn)	-17	3
